Source: PubChem BioAssay (NCI)
About 83,000 compounds went through this panel and 20% of them were active in at least one assay; those are over-represented in the sample as a whole.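 Negative percent growth values reflect cell death: -40 means 40% of the cells present at the start died, and -100 means all died.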 The source made the active and inactive calls. How the source made its calls: active means growth percent below 10; inactive means the rest.

Key:
Assay in all cases: NCI-60 one-dose screen, 48 h (100 = growth as untreated, 0 = no growth, -100 = all killed)
Settings in all cases: 10 µM
BT-549 breast = tested on: BT-549 breast
MDA-MB-435 melanoma = tested on: MDA-MB-435 melanoma
SW-620 colon = tested on: SW-620 colon
MCF7 breast = tested on: MCF7 breast
HCT-116 colon = tested on: HCT-116 colon
HCC-2998 colon = tested on: HCC-2998 colon
KM12 colon = tested on: KM12 colon

Measured: growth

CCOCC(=O)C(C#N)c1ccc(Cl)c(Cl)c1 (stereo unspecified)
inactive: BT-549 breast 104% | MDA-MB-435 melanoma 92.8% | SW-620 colon 102% | MCF7 breast 92.2% | HCT-116 colon 105% | HCC-2998 colon 106% | KM12 colon 107%

Nc1ccc2c(c1)C1(CCC2)NC(=O)NC1=O (stereo unspecified)
inactive: BT-549 breast 102% | MDA-MB-435 melanoma 102% | SW-620 colon 104% | MCF7 breast 97.2% | HCT-116 colon 101% | HCC-2998 colon 115% | KM12 colon 102%

Nc1ccc2cc(S(=O)(=O)O)cc(O)c2c1N=Nc1ccc(F)cc1
inactive: BT-549 breast 102% | MDA-MB-435 melanoma 113% | SW-620 colon 104% | MCF7 breast 111% | HCT-116 colon 93.4% | HCC-2998 colon 102% | KM12 colon 107%

CC(=O)CSC(C)=O
inactive: BT-549 breast 105% | MDA-MB-435 melanoma 96.5% | SW-620 colon 101% | MCF7 breast 93% | HCT-116 colon 98% | HCC-2998 colon 110% | KM12 colon 107%

CC(C)(C#N)Nc1ccccc1
inactive: BT-549 breast 108% | MDA-MB-435 melanoma 96.1% | SW-620 colon 112% | MCF7 breast 93.4% | HCT-116 colon 101% | HCC-2998 colon 119% | KM12 colon 115%

Cc1nc2c(c(=O)[nH]1)OCN(Cc1ccccc1)C2
inactive: BT-549 breast 102% | MDA-MB-435 melanoma 112% | SW-620 colon 102% | MCF7 breast 102% | HCT-116 colon 100% | HCC-2998 colon 104% | KM12 colon 104%

c1ccc2c(c1)oc1c3c(ccc12)NCCC3
inactive: BT-549 breast 89.5% | MDA-MB-435 melanoma 106% | SW-620 colon 103% | MCF7 breast 40.9% | HCT-116 colon 95.7% | HCC-2998 colon 97.2% | KM12 colon 101%

FC(F)(F)c1ccc(-c2cnc(-n3cc(COCCN4CCCCC4)nn3)nc2NC2CCCCCC2)cc1
active: MDA-MB-435 melanoma -68.9% | SW-620 colon 4.79% | MCF7 breast -1.43% | HCC-2998 colon 6.9%
inactive: BT-549 breast 68.1% | HCT-116 colon 22.3% | KM12 colon 17.6%

Clc1ccc(-c2cn(-c3ccccc3)c(-c3ccccc3)n2)c(Cl)c1
inactive: HCC-2998 colon 13.7%
active: BT-549 breast -12.7% | MDA-MB-435 melanoma -37.2% | SW-620 colon -100% | MCF7 breast 5.1% | HCT-116 colon -100% | KM12 colon -88%

CCOC(=O)C(=Cc1ccc(Br)cc1)C(=O)OCC
active: BT-549 breast -43.3% | MDA-MB-435 melanoma -4.37% | SW-620 colon -71.2% | MCF7 breast 0.372% | HCT-116 colon -80.4% | HCC-2998 colon -82.2% | KM12 colon -25.3%

NC1(C(=O)O)CSSC1
inactive: BT-549 breast 85.4% | MDA-MB-435 melanoma 89.4% | SW-620 colon 99.4% | MCF7 breast 43.4% | HCT-116 colon 83.1% | HCC-2998 colon 118% | KM12 colon 93.4%

O=C(Nc1ccc(Cl)c([N+](=O)[O-])c1)Nc1nc2ccccc2s1
inactive: BT-549 breast 88.3% | MDA-MB-435 melanoma 89.4% | SW-620 colon 99.4% | MCF7 breast 79% | HCT-116 colon 66.3% | HCC-2998 colon 86.3% | KM12 colon 106%

Cc1ncc(-c2ccoc2)c(NC2CCCCCC2)n1
inactive: BT-549 breast 115% | MDA-MB-435 melanoma 110% | SW-620 colon 111% | MCF7 breast 112% | HCT-116 colon 99.8% | HCC-2998 colon 105% | KM12 colon 105%

CC1(C)N=C(N)N=C(N)N1c1ccc(CCc2ccccc2)c(Cl)c1
inactive: BT-549 breast 35.6% | MDA-MB-435 melanoma 16.2% | SW-620 colon 17.6% | MCF7 breast 13.4% | HCT-116 colon 10.2% | HCC-2998 colon 15.3% | KM12 colon 13.5%

CCOC(=O)C1(CC(C)C)CCOC1=O (stereo unspecified)
inactive: BT-549 breast 105% | MDA-MB-435 melanoma 104% | SW-620 colon 98.3% | MCF7 breast 93.5% | HCT-116 colon 107% | HCC-2998 colon 106% | KM12 colon 99.3%

CCOC(=O)CCC(NC(=O)c1ccc(N)cc1)C(=O)OCC (stereo unspecified)
inactive: BT-549 breast 44.8% | MDA-MB-435 melanoma 117% | SW-620 colon 107% | MCF7 breast 103% | HCT-116 colon 106% | HCC-2998 colon 105% | KM12 colon 106%

CCCCCCCCCCCCCCCC(=O)OC1[C@@H](OC(=O)CCCCCCCCCCCCCCC)[C@@H](C(=O)N[C@@H](CCCCN)C(=O)OC)O[C@H]1n1cnc2c(=O)[nH]c(NC(=O)C(C)C)nc21 (stereo partly specified)
inactive: BT-549 breast 105% | MDA-MB-435 melanoma 99.6% | SW-620 colon 104% | MCF7 breast 96.4% | HCT-116 colon 85.4% | HCC-2998 colon 101% | KM12 colon 95%

O=C1/C(=C/c2ccc(Cl)cc2)SC(=Nc2ccc(Cl)cc2)N1Cc1nc2ccccc2[nH]1
inactive: BT-549 breast 104% | MDA-MB-435 melanoma 76.3% | SW-620 colon 74.9% | MCF7 breast 59% | HCT-116 colon 53.8% | HCC-2998 colon 62% | KM12 colon 76.7%
